Results: PubChem BioAssay
Values joined by “and” are separate entries in the source; they are usually repeats but may differ in a detail not shown here. Equal entries are not always repeated. Records with an inconclusive call do not appear. Active and inactive are the calls of the source.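 How the source made its calls, unless noted: active means mean z-score across replicates of 1.96 or higher in either the MELAS or the Rieske mutant cell line; inactive means the rest.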 Starred links: 1 amine or outer side, 2 acyl side, 3 side chain; linkers in the order of their positions; H or OH if unused. Positions of bridges follow the written chain, without caps; N, C: chain ends. Non-standard residues stand in square brackets, D forms with d. Residues, ends and D or L forms follow the SMILES beside them. Chains are numbered I, II in the order given. Actinocin(9to1) = Cc1c2oc3c(C)ccc(C(=O)[*:1])c3nc-2c(C(=O)[*:2])c(N)c1=O; NMeV = CN[C@H](C(=O)O)C(C)C; Sar = CNCC(=O)O

Key:
[1] = EMT-state selective cytotoxicity in co-culture – imaging, PC-3E GFP, TEM4-18 mCherry, primary screen (AID 1345086;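 active means compounds killing one labelled cell type while sparing the other, by normalised counts and ratio limits, not self-fluorescent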;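 on all read-outs here: cells exposed to compound for 72 h before imaging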;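 on red/green cell ratio (normalised): normalised mesenchymal count divided by normalised epithelial count so high means epithelial killing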); details: PC-3E GFP / TEM4-18 mCherry co-culture, imaging cell counts, at 1 µM; for red/green cell ratio (normalised): actives lie on both sides, counts scaled to control wells, 1 = unselective
[2] = tested on: Aerobactin synthetase IucA (Klebsiella pneumoniae); assay: inhibition of K. pneumoniae IucA enzyme – biochemical, Tocris library, absorbance (AID 1345561; call rule not given here;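 further: 100% = enzyme without compound and 0% = no enzyme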); details: purified IucA enzyme assay, absorbance (OD) read-out; stronger effect = lower value;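 tested at 8 µM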
[3] = viability loss in pontine glioma line – cell-based, SU-DIPG-XVII, MIPE5.0, CellTiter-Glo, qHTS, dose response (AID 1347060; cut-off not given, nearly all actives have AC50 up to about 26 µM); details: CellTiter-Glo ATP luminescence
[4] = viability loss in pontine glioma line – cell-based, SU-DIPG-XIII, MIPE4.0, CellTiter-Glo, qHTS, dose response (AID 1347061; cut-off not given, nearly all actives have AC50 up to about 37 µM;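 further: cells exposed to compound for 48 hours before readout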); details: CellTiter-Glo ATP luminescence
[5] = viability loss in pontine glioma line – cell-based, JHH-DIPG-1, MIPE4.0, CellTiter-Glo, qHTS, dose response (AID 1347062; cut-off not given, nearly all actives have AC50 up to about 27 µM); details: JHH-DIPG-1 viability, CellTiter-Glo ATP luminescence
[6] = viability loss in pontine glioma line – cell-based, SU-DIPG-XIII, MIPE5.0, CellTiter-Glo, qHTS, dose response (AID 1347064; cut-off not given, nearly all actives have AC50 up to about 23 µM); details: CellTiter-Glo ATP luminescence
[7] = growth inhibition of DIPG cells – cell-based, MIPE4.0 library, CellTiter-Glo luminescence, qHTS (AID 1347066; cut-off not given, nearly all actives have AC50 up to about 30 µM;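 further: cells exposed to compound for 48 hours before readout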); details: SU-DIPG-VI viability, CellTiter-Glo ATP luminescence
[8] = JHH-DIPG-1 glioma cell viability, MIPE5.0 library, CellTiter-Glo luminescence, qHTS (AID 1347067; cut-off not given, nearly all actives have AC50 up to about 26 µM;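 further: cells exposed to compound for 48 hours before readout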); details: JHH-DIPG-1 glioma viability, CellTiter-Glo ATP luminescence
[9] = growth inhibition of DIPG cells – cell-based, MIPE5.0 library, qHTS (AID 1347068; cut-off not given, nearly all actives have IC50 up to about 30 µM); details: SU-DIPG-XXV viability
[10] = blockers of cellular phospholipid synthesis – cell-based, LOPAC library, screen 4, primary screen (AID 1347384; call rule not given here); details: animal cells, phospholipid biosynthesis inhibition screen; at 10 µM
[11] = MELAS cybrid and Rieske KO viability enhancers – cell-based, MELAS cybrids, Rieske KO mouse fibroblasts, CellTiter-Glo, primary screen (AID 1508586); details: low glucose;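 further: z relative to plate mean and SD of compound and empty wells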
[12] = viability loss in pontine glioma line – cell-based, SU-DIPG-IV, MIPE4.0, CellTiter-Glo, qHTS, dose response (AID 1347063; cut-off not given, nearly all actives have AC50 up to about 30 µM;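 further: compound exposure lasted 48 hours before the viability readout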); details: CellTiter-Glo ATP luminescence
[13] = viability loss in pontine glioma line – cell-based, SU-DIPG-XXV, MIPE5.0, CellTiter-Glo, qHTS, dose response (AID 1347065; cut-off not given, nearly all actives have AC50 up to about 26 µM;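 further: cells exposed to compound for 48 hours before ATP readout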); details: CellTiter-Glo ATP luminescence
[14] = modulation of C. elegans fzo-1 (AID 1259413; call rule not given here;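 further: fzo-1 mutant C. elegans worms in liquid wells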); details: C. elegans fzo-1 modulator screen, mean read-out; stronger effect = higher value
[15] = chitosan synthesis blockers in C. neoformans – flow cytometry, Cibacron Brilliant Red staining (AID 1347148; call rule not given here;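 further: compound exposure lasted three days at 37 degrees C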); details: Cryptococcus neoformans chitosan, stronger effect = lower value; at 10 µM unless noted
[16] = viability loss with induced miR-34 in A549 – imaging, A549 dox-inducible miR-34, nuclei and caspase counts, primary screen (AID 1347080;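 active means compounds whose cell count with miR-34 switched on is under 0.7 times the count with it off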); details: A549 miR-34 inducible, Hoechst nuclei count, 48 h
[17] = measured here: epithelial PC-3E GFP cell survival
[18] = measured here: mesenchymal TEM4-18 mCherry cell survival
[19] = MELAS cybrid survival, CellTiter-Glo 48 h, stronger effect = higher value
[20] = Rieske KO mouse fibroblast survival, CellTiter-Glo 72 h
[21] = stronger effect = lower value, cell number ratio, induced over uninduced
[22] = measured here: relative caspase fold change +Dox/-Dox
[23] = measured here: total cells with miR-34 induction, stronger effect = lower value
[24] = measured here: total cells without miR-34 induction

What does the source list for `COc1ccc2[nH]cc(CCNC(C)=O)c2c1`?
red/green cell ratio (normalised) [1]: 1.02 (inactive); normalised cell number [1, 17]: 0.84; normalised cell number [1, 18]: 0.86; remaining activity [2]: 102% (inactive); outcome [3]: inactive; outcome [4]: inactive; outcome [5]: inactive; outcome [6]: inactive; outcome [7]: inactive; outcome [8]: inactive; outcome [9]: inactive; outcome [10]: inactive; z-score [11, 19]: -0.429 (inactive) and 0.313 (inactive) and -0.146 (inactive); z-score [11, 20]: -0.494 and 0.0961 and -0.273

What does the source list for `Oc1cc(O)c2c(c1)O[C@H](c1ccc(O)c(O)c1)[C@H](O)C2`?
red/green cell ratio (normalised) [1]: 0.83 (inactive); normalised cell number [1, 17]: 1.07; normalised cell number [1, 18]: 0.89

With `Cc1cc(C(C)(C)C)c(O)c(C)c1CC1=NCCN1` as the compound, how does the red/green cell ratio (normalised) [1] read?
Its red/green cell ratio (normalised) is 0.88 (inactive).

What about the normalised cell number [1, 17] of the same compound?
The normalised cell number was 1.08.

What about the normalised cell number [1, 18] of the same compound?
The normalised cell number was 0.96.

And the remaining activity [2]?
The remaining activity was 99.4% (inactive).

And the outcome [3]?
Its outcome is “inactive”.

What about the outcome [4] of the same compound?
The outcome was “inactive”.

What about the outcome [12] of the same compound?
The outcome was “inactive”.

And the outcome [6]?
The outcome was “inactive”.

And the outcome [13]?
Its outcome is “inactive”.

What about the outcome [7] of the same compound?
The outcome was “inactive”.

What about the outcome [8] of the same compound?
Its outcome is “inactive”.

And the outcome [9]?
The outcome was “inactive”.

And the outcome [10]?
Its outcome is “inactive”.

And the z-score [11, 19]?
The z-score was -0.371 (inactive) and 0.43 (inactive) and 0.93 (inactive).

What about the z-score [11, 20] of the same compound?
The z-score was 0.698 and 0.504 and 0.891.

What does the source list for `Cc1c2oc3c(C)ccc(C(=O)N[C@@H]4C(=O)N[C@H](C(C)C)C(=O)N5CCC[C@H]5C(=O)N(C)CC(=O)N(C)[C@@H](C(C)C)C(=O)O[C@@H]4C)c3nc-2c(C(=O)N[C@@H]2C(=O)N[C@H](C(C)C)C(=O)N3CCC[C@H]3C(=O)N(C)CC(=O)N(C)[C@@H](C(C)C)C(=O)O[C@@H]2C)c(N)c1=O` (I: T[dV]P[Sar][NMeV] / II: T[dV]P[Sar][NMeV]; ester I:1-I:C, II:1-II:C; linker I:N-II:N via Actinocin(9to1))?
mean signal [14]: 256 (inactive); fold fluorescence [15]: 23.3 [at 107.6 µM] (inactive)

Which red/green cell ratio (normalised) [1] does the source give for `CC(=O)Nc1cccc(O)c1` here?
Its red/green cell ratio (normalised) is 0.95 (inactive).

What about the normalised cell number [1, 17] of the same compound?
Its normalised cell number is 0.83.

And the normalised cell number [1, 18]?
The normalised cell number was 0.79.

Which results are given for `C[C@](N)(Cc1ccc(O)c(O)c1)C(=O)O`?
red/green cell ratio (normalised) [1]: 1.05 (inactive); normalised cell number [1, 17]: 0.98; normalised cell number [1, 18]: 1.03; remaining activity [2]: 110% (inactive); outcome [3]: inactive; outcome [4]: inactive; outcome [12]: inactive; outcome [7]: inactive; outcome [9]: inactive; outcome [10]: inactive; z-score [11, 19]: -1.52 (inactive) and -0.0357 (inactive); z-score [11, 20]: -0.276 and -0.892

Which results are given for `C/C=C1\[C@H]2C=C(C)C[C@]1(N)c1ccc(=O)[nH]c1C2`?
red/green cell ratio (normalised) [1]: 1.22 (inactive); normalised cell number [1, 17]: 0.97; normalised cell number [1, 18]: 1.18

Which red/green cell ratio (normalised) [1] does the source give for `CC(=O)NCCCCCC(=O)O` here?
Its red/green cell ratio (normalised) is 0.96 (inactive).

What about the normalised cell number [1, 17] of the same compound?
The normalised cell number was 0.98.

And the normalised cell number [1, 18]?
Its normalised cell number is 0.95.

What does the source list for `CC(C)(Oc1ccc(Cl)cc1)C(=O)O`?
red/green cell ratio (normalised) [1]: 0.77 (inactive); normalised cell number [1, 17]: 1.11; normalised cell number [1, 18]: 0.86; remaining activity [2]: 92.9% (inactive); fold change [16, 21]: 0.908 (inactive) and 0.929 (inactive) and 0.927 (inactive); fold change [16, 22]: 1.01 and 0.543 and 0.953; cell count [16, 23]: 9250 and 7700 and 8560; cell count [16, 24]: 10200 and 8280 and 9240; z-score [11, 19]: -0.232 (inactive) and -0.856 (inactive); z-score [11, 20]: -0.207 and -0.151

Which results are given for `CC(C)NCC(O)c1ccc2ccccc2c1` (stereo not given)?
red/green cell ratio (normalised) [1]: 1.02 (inactive); normalised cell number [1, 17]: 1.05; normalised cell number [1, 18]: 1.07; remaining activity [2]: 94.1% (inactive); fold change [16, 21]: 0.951 (inactive) and 0.938 (inactive) and 0.885 (inactive); fold change [16, 22]: 0.594 and 1.29 and 1.16; cell count [16, 23]: 8750 and 8620 and 9710; cell count [16, 24]: 9200 and 11000; z-score [11, 19]: 0.654 (inactive) and -0.419 (inactive); z-score [11, 20]: -0.347 and -0.52
